# Jurkat NFkB inh – inhibitors of the PMA/ionomycin-induced NF-kB reporter in Jurkat cells; PMA/ionomycin-induced NF-kB luciferase reporter, luminescence; inhibition, % at 4 µM; 0.53% of 330,000 active; AID 435003; in the data active = inhibition above about 50%
# 697 NFkB inh – lowers PMA/ionomycin-induced NF-kB signal in 697 B cells. 697 B-cell NF-kB luciferase reporter, 16 h. inhibition, % at 4 µM. 0.33% of 330,000 active. AID 435022; in the data active = inhibition above about 35%
# GalR3 antagonist – antagonists of human GalR3 | O60755 | HEK293 GalR3-CNG cAMP membrane potential fluorescence; galR3 body fused to GalR1 C-terminus | inhibition, % at 3 µM | 0.44% of 360,000 active | AID 651719;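 active = inhibition above the screen-wide average plus 3 SD, cut at about 13% in these data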;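 also: forskolin and galanin both at EC90 stimulate the cells; cAMP rise reported by CNG channel membrane potential dye signal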
# COUP-TFII inh – blocks human COUP-TFII nuclear receptor; P24468; HEK293T NGFI-A luciferase reporter, luminescence; inhibition, % at 8.6 µM; 0.7% of 370,000 active;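 active = inhibition above a per-plate cutoff, mean inhibition of test wells between control levels plus 3 SD, cut at about 38% in these data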;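 also: cells cotransfected with COUP-TFII expression vector driving the NGFI-A reporter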
# Target sequence (P24468 whole entry, looked up): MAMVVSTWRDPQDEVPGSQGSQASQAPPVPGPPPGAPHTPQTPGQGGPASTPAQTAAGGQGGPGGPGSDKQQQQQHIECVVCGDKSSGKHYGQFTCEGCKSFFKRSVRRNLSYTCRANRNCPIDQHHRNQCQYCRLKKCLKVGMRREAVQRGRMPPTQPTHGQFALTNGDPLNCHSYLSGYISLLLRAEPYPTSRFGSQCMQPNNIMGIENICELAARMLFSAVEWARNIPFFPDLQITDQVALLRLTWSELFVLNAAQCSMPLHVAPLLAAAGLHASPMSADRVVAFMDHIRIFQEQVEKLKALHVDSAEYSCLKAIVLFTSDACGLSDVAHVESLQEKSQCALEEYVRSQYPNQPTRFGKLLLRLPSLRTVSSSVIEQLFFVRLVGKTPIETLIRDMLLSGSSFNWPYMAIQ
# Gli-Sufu block – Gli-Sufu pathway antagonism. Sufu-KO-LIGHT fibroblasts, Gli luciferase reporter luminescence. inhibition, % at 5 µM. 0.74% of 340,000 active. AID 588413;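 active = inhibition above about 55%, limit read from the data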
# Jurkat NFkB conf – inhibitors of the PMA/ionomycin-induced NF-kB reporter in Jurkat cells, retest; shares compounds with Jurkat NFkB inh; Jurkat NF-kB luciferase, 16 h; inhibition, % at 4 µM; 27% of 2,700 active; AID 435020;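 active = inhibition reaching about 45% at 4 µM in either replicate, limit read from the data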
# A number is an active result; - = inactive; . = not tested or not shown. Shown are actives, neighbours in structure and some others; about 2% of the full set was active somewhere.
SMILES,Jurkat NFkB inh,697 NFkB inh,GalR3 antagonist,COUP-TFII inh,Gli-Sufu block,Jurkat NFkB conf
COc1ccccc1CNc1nc(NCc2cccs2)nc2ccsc12,.,.,-,-,.,.
Clc1ccc2c(c1)C(C1=NCCN1)c1ccccc1CS2 (stereo not given),63,-,-,-,-,43
Cc1ccc(NC(=O)Nc2ccc3c(c2)OCO3)cc1F,-,-,-,-,-,-
CSCCOC(=O)c1[nH]c2c(c1C)C(=O)CC(c1ccco1)C2 (stereo not given),58,-,-,-,-,-
Cc1ccc(CNC(=O)Cc2ccc(-c3ccccc3)cc2)cc1,63,-,-,-,-,-
O=C(Nc1ccccc1)c1cccc(C(=O)Nc2ccccc2)n1,-,-,-,-,-,.
O=C(c1cc2nc(-c3ccccc3)cc(-c3ccccc3)n2n1)N1CCCC1,-,-,-,-,-,.
COCCOC(=O)c1[nH]c2c(c1C)C(=O)CC(c1ccco1)C2 (stereo not given),60,-,-,-,-,-
COc1cccc(N2CCN(C(=O)c3ccc(CS(=O)c4ccccc4C)o3)CC2)c1 (stereo not given),56,-,-,-,-,36
O=C1COc2ccc(C(=O)COC(=O)CCc3ccc(S(=O)(=O)N4CCOCC4)cc3)cc2N1,-,-,-,-,-,.
Cc1ccc2nc(-c3ccc(NC(=S)NC(=O)CC(C)C)cc3)sc2c1,-,-,-,-,-,.
COc1ccc(NS(=O)(=O)c2cc(NC(=O)c3ccc(=O)[nH]c3)ccc2N2CCCC2)cc1,63,-,-,-,-,-
Cc1noc(C)c1COc1ccc(CC(=O)NCc2ccccc2)cc1,62,-,-,-,-,-
O=S(=O)(Nc1ccc(C(O)(C(F)(F)F)C(F)(F)F)cc1)c1cccs1,.,.,.,-,.,.
CC1(C)CC(NC(=O)c2ccc(Cl)c(S(=O)(=O)N(Cc3ccccc3)c3ccccc3)c2)CC(C)(C)N1,71,-,-,-,-,-
CC1=C[C@]2(CN(CC3CC3)C3=N[C@H](c4ccccc4)CC(=O)N32)n2c(=O)n(-c3ccccc3)c(=O)n2C1,.,.,.,-,.,.
Cc1no[n+]([O-])c1COc1ccc(/C=N/n2nnnc2N)cc1,50,-,-,-,-,-
Cc1ccc(C(=O)C2CCN(CC(=O)NCc3cccs3)CC2)cc1,.,.,.,-,.,.
COc1cccc(N=Nc2ccc3cccnc3c2O)c1,95,-,-,-,-,-
COc1ccc2c(c1)C(=O)N1[C@H]3c4cc(Br)ccc4OC[C@@H]3[C@H](c3ccccc3)[C@]1(C)C(=O)N2,52,-,.,.,-,53
COc1cc(N)c(C(O)c2nccc3cc(OC)c(OC)cc23)cc1OC (stereo not given),-,-,-,-,-,.
COc1ccc(C=C2c3ccccc3C(=O)c3ccccc32)c(OC)c1,66,-,-,-,.,61
O=C(N[C@H]1C/C=C\C[C@H](CC(=O)N(CCO)Cc2ccccc2)C(=O)N[C@H](Cc2c[nH]c3ccccc23)COC1=O)OCC1c2ccccc2-c2ccccc21,-,-,-,-,-,.
COC(=O)[C@]12C[C@H](CC(=O)NCC34CC5CC(CC(C5)C3)C4)C(=O)N(Cc3ccco3)C1=C[C@H](COCc1ccccc1)O[C@@H]2C,.,.,.,-,.,.
COc1cccc(-c2cc(=O)c3cc(NC(=O)c4ccccc4)ccc3[nH]2)c1,90,-,-,-,-,52
SMILES,Jurkat NFkB inh,697 NFkB inh,GalR3 antagonist,COUP-TFII inh,Gli-Sufu block,Jurkat NFkB conf
CCn1c(SCC(=O)N/N=C/c2cccc(Oc3ccccc3)c2)nnc1-c1ccccc1,.,.,.,-,.,.
O=C(Nc1ccccc1)c1ccc(S(=O)(=O)Nc2cccc(O)c2)cc1,-,-,-,-,-,.
CCOC(=O)/C=C1/N(C)c2ccccc2C1(C)C,-,-,-,-,-,.
Nc1ccc(N=Nc2ccccc2)c2cccnc12,84,-,-,-,-,-
CCCCNC(=O)C1(C(C)=O)CC(C(=O)OCC)=NO1 (stereo not given),.,.,.,-,.,.
Cn1c(=O)cc(OCCCC(=O)Nc2cc(Br)ccn2)c2ccccc21,.,.,.,-,.,.
COc1ccc(C(NC(=O)C(C)C)c2ccc3cccnc3c2O)cc1 (stereo not given),61,-,-,-,-,65
COc1cccc(N2CCN(C(=O)c3ccc(CS(=O)c4ccccc4Cl)o3)CC2)c1 (stereo not given),56,-,-,-,-,53
O=C(CSc1nnc(-c2ccc(Cl)cc2)n1-c1ccccc1)Nc1ccc(Oc2ccccc2)cc1,.,.,.,-,.,.
COc1ccc(CNC2CCC23CCC(C)CC3)cc1 (stereo not given),.,.,.,-,.,.
CCCC1CCC2(CC1)CCC2OC(=O)Nc1c(OC)cccc1OC (stereo not given),.,.,.,-,.,.
CCCCNC(=O)C[C@H]1C[C@@]2(C(=O)OC)C(=C[C@H](C3CCCC3)O[C@@H]2C)N(CCC2=CCCCC2)C1=O,.,.,.,-,.,.
CCCC(=O)NC(c1ccc(C(C)C)cc1)c1ccc2cccnc2c1O (stereo not given),60,-,-,-,.,81
C=CCN=C(NC#N)SCC(=O)NC(C)(C)C,-,-,-,-,-,.
COC(=O)C1CN(C2CCCC2)CCS(=O)(=O)N1Cc1ccc(C(F)(F)F)cc1 (stereo not given),.,.,.,-,.,.
CCOc1cc(/C=N/N=C/c2ccc(O)c(OCC)c2)ccc1O,-,-,-,-,-,.
Cc1ccc(OCC(=O)Nc2ccncc2)cc1C,.,.,-,-,.,.
CC(=NNC(=O)CSc1nnc(-c2ccccc2)n1-c1ccccc1)c1cccc([N+](=O)[O-])c1,.,.,.,-,.,.
COC(=O)[C@]12C[C@H](CC(=O)NCc3ccc(OC)c(OC)c3)C(=O)N(Cc3cccc4ccccc34)C1=C[C@H](C1CCCC1)O[C@@H]2C,.,.,.,-,.,.

# Assay outcomes: PubChem BioAssay, several laboratories
